Values without a mark were called inactive.

Experimental findings from the supplement of paper PMC13380429 are described below.

In this test the test system is Vero E6 infected with SARS-CoV-2. The test is described as follows: SARS-CoV-2 infection rate relative to infected DMSO; higher = more infection, active = 60 or less. The following applies: 24 h.
For `Oc1c(CN2CCCC2)cc(COCc2ccccc2)c2cccnc12` (10 µM), the SARS-CoV-2 infection rate was 104%. `Cc1noc(C)c1-c1ccc(-c2cc(C(N)=O)c(NC(N)=O)s2)c(O[C@H]2CCNC2)c1` (10 µM): the SARS-CoV-2 infection rate is 104%. As to `Cc1cc(C(N)=O)ccc1-n1c(CCC(=O)O)ccc1-c1ccc(-n2ccnc2)cc1` (10 µM), the SARS-CoV-2 infection rate is 89%.

`O[C@H]([C@H](O)[C@@H]1CO1)[C@H]1CO1` [dianhydrogalactitol] (10 µM): the SARS-CoV-2 infection rate is 114%.

In the case of `O=c1ccc2ccccc2o1` [coumarin] (10 µM), the SARS-CoV-2 infection rate was 89.5%. For the compound `CCCCOc1ccc(-c2cncc(C(=O)NCc3cccnc3N3CCOCC3)c2)cc1Cl` (10 µM), the SARS-CoV-2 infection rate is 108%. The figure for `O=C(O)C(Cc1ccccc1[N+](=O)[O-])=NNc1nc(-c2ccc(Cl)c(Cl)c2)cs1` (10 µM) is 102%; for `COc1cc2c(cc1OC)-c1cc3ccc(OC)c(OC)c3c[n+]1CC2` [palmatine-chloride] (10 µM) it is 92%; for `O=C1NC(=O)c2cc(Nc3ccc(F)cc3)c(Nc3ccc(F)cc3)cc21` (10 µM) it is 77.5%. The figure for `CNC[C@H](O)c1cccc(O)c1` [phenylephrine] (10 µM) is 110%. As to `O=C1Nc2ccc(Cl)cc2[C@@](C#CC2CC2)(C(F)(F)F)O1` [efavirenz] (10 µM), the SARS-CoV-2 infection rate is 108%. As for `CCN(CC)CCNC(=O)COc1ccc(OC)cc1` [mefexamide] (10 µM), the figure is 113%. The figure for `Cc1c(N)nc([C@H](CC(N)=O)NC[C@H](N)C(N)=O)nc1C(=O)N[C@H](C(=O)N[C@H](C)[C@@H](O)[C@H](C)C(=O)N[C@H](C(=O)NCCc1nc(-c2nc(C(=O)NCCC[S+](C)C)cs2)cs1)[C@@H](C)O)[C@@H](OC1OC(CO)C(O)C(O)C1OC1OC(CO)C(O)C(OC(N)=O)C1O)c1cnc[nH]1` (stereo not given in full) [bleomycin] (10 µM) is 100%; for `NCCCNCCSP(=O)(O)O` [amifostine] (10 µM) it is 100%; for `CCCCCCCCOc1ccccc1C(=O)Nc1ccc(C(=O)OCC[N+](C)(CC)CC)cc1` [otilonium] (10 µM) it is 101%.

Consider `COc1ccc(S(=O)(=O)N2c3ccc(Cl)cc3[C@](O)(c3ccccc3Cl)[C@@H]2C(=O)N2CCC[C@H]2C(N)=O)cc1OC` [relcovaptan] (10 µM), for which the SARS-CoV-2 infection rate is 106%. As for `C#C[C@]1(OC(C)=O)CC[C@H]2[C@@H]3CCC4=CC(=O)CC[C@@H]4[C@H]3CC[C@@]21C` [norethindrone-acetate] (10 µM), the SARS-CoV-2 infection rate is 106%. The figure for `COc1cc2nccc(Oc3ccc(NC(=O)Nc4ccc(F)cc4F)c(F)c3)c2cc1OC` (10 µM) is 111%; for `CC(=O)Nc1ccc(NC(=S)NC(=O)c2ccc(C(C)(C)C)cc2)cc1` [tenovin-1] (10 µM) it is 109%. As for `Oc1ccc2ccccc2c1` [beta-naphthol] (10 µM), the figure is 111%. As for `COc1ccc(NS(=O)(=O)c2ccc(/N=N/c3ccc(O)c(C(=O)O)c3)cc2)nn1` [salazodine] (10 µM), the figure is 113%; as for `CN(C)CCN(C)CCc1ccc(Cl)c(Cl)c1` (10 µM), 82.5%; as for `COc1cc(C(=O)NCC2(N(C)C)CCCC2)cc(OC)c1OCc1ccccc1` (10 µM), 77.5%. With `Nc1ccn(C[C@@H](CO)OCP(=O)(O)O)c(=O)n1` [cidofovir] (10 µM), the SARS-CoV-2 infection rate was 108%. `O=C(/C=C/c1ccc2ccc(C(F)(F)F)cc2n1)c1ccncc1` (10 µM): the SARS-CoV-2 infection rate was 63.5%. The figure for `O=C1OCCN1/N=C/c1ccc([N+](=O)[O-])o1` [furazolidone] (10 µM) is 102%.

With `CCN(C(=O)c1c(O)c2c(Cl)cccc2n(C)c1=O)c1ccccc1` [laquinimod] (10 µM), the SARS-CoV-2 infection rate was 99%.

Turning to `CCCCC/C=C\C=C\CCCCCCCCC(=O)O` [trans-10,cis-12-conjugated-linoleic-acid] (10 µM), the SARS-CoV-2 infection rate was 104%. Turning to `C[N+]12CCC(CC1)C(OC(=O)C(O)(c1ccccc1)c1ccccc1)C2` (stereo not given) [clidinium] (10 µM), the SARS-CoV-2 infection rate is 95%. Consider `CCCCNc1cc(C(=O)O)cc(S(N)(=O)=O)c1Oc1ccccc1` [bumetanide] (10 µM), for which the SARS-CoV-2 infection rate was 102%. For `COc1cc2ncn(-c3cc(OCc4ccccc4C(F)(F)F)c(C(N)=O)s3)c2cc1OC` (10 µM), the SARS-CoV-2 infection rate was 106%. The figure for `O=C(NO)C1(CS(=O)(=O)c2ccc(Oc3ccc(Cl)cc3)cc2)CCOCC1` (10 µM) is 98.5%; for `CC(=O)OCC1=C(C(=O)O)N2C(=O)[C@@H](NC(=O)CS/C(=N/C(C)C)NC(C)C)[C@H]2SC1` [cefathiamidine] (10 µM) it is 92%; for `Cn1c(=O)c2c(ncn2CC(=O)O)n(C)c1=O` [acefylline] (10 µM) it is 100%. The figure for `Oc1cc2c(cc1O)CN(C(=S)NCCc1ccc(Cl)cc1)CCC2` [capsazepine] (10 µM) is 92.5%; for `OCCCCO` [1,4-butanediol] (10 µM) it is 105%; for `COc1ccc2[nH]c([S+]([O-])Cc3ncc(C)c(OC)c3C)nc2c1` (stereo not given) [omeprazole] (10 µM) it is 104%.

In the case of `CCc1ccc(OCc2ccccc2C(=O)Nc2ccc3nc(C)cc(N)c3c2)cc1` (0.833333 µM), the SARS-CoV-2 infection rate is 89%. As for `N#Cc1cc(F)cc(-c2nc(-c3ccc(F)cn3)no2)c1` (10 µM), the SARS-CoV-2 infection rate is 89%. The figure for `COc1cc2c(cc1OC)CC(=O)N(CCCN(C)C[C@H]1Cc3cc(OC)c(OC)cc31)CC2` [ivabradine] (10 µM) is 112%.
